Results on 35 molecules are retold here after publication PMC9911399, “Two distinct binding modes provide the RNA-binding protein RbFox with extraordinary sequence specificity”.

First the molecules themselves.
T1: RBFOX1 RRM RbFoxmut (Fox-RRM*) (Homo sapiens, UniProt Q9NWB1 109-208, R118D;E147R;N151S;E152T)
T1 sequence: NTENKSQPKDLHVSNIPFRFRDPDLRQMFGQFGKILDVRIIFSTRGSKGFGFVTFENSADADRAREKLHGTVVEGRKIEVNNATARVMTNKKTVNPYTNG

B1: GACUUGG (DNA:RNA)
RNA: GGGAGACCGGAAUUCAGAUUGUCCGACUUGGUUAAAUCCCGUCGUAGCCACCA
DNA 1: CAATCTGAATTCCGGTCTCCC
DNA 2: TGGTGGCTACGACGGGATT
B2: CCCAUAU (DNA:RNA)
RNA: B1 RNA with G25C, A26C, U28A, G30A, G31U
DNA 1: CAATCTGAATTCCGGTCTCCC
DNA 2: TGGTGGCTACGACGGGATT
B3: UUCGAGC (DNA:RNA)
RNA: B1 RNA with G25U, A26U, U28G, U29A, G31C
DNA 1: CAATCTGAATTCCGGTCTCCC
DNA 2: TGGTGGCTACGACGGGATT
B4: GAAGACC (DNA:RNA)
RNA: B1 RNA with C27A, U28G, U29A, G30C, G31C
DNA 1: CAATCTGAATTCCGGTCTCCC
DNA 2: TGGTGGCTACGACGGGATT
B5: CAAUUUU (DNA:RNA)
RNA: B1 RNA with G25C, C27A, G30U, G31U
DNA 1: CAATCTGAATTCCGGTCTCCC
DNA 2: TGGTGGCTACGACGGGATT
B6: CUCUUGA (DNA:RNA)
RNA: B1 RNA with G25C, A26U, G31A
DNA 1: CAATCTGAATTCCGGTCTCCC
DNA 2: TGGTGGCTACGACGGGATT
B7: UUUGGCC (DNA:RNA)
RNA: GGGAGACCGGAAUUCAGAUUGUCCUUUGGCCUUAAAUCCCGUCGUAGCCACCA
DNA 1: CAATCTGAATTCCGGTCTCCC
DNA 2: TGGTGGCTACGACGGGATT
B8: GACUCAA (DNA:RNA)
RNA: B1 RNA with U29C, G30A, G31A
DNA 1: CAATCTGAATTCCGGTCTCCC
DNA 2: TGGTGGCTACGACGGGATT
B9: UGUGUCG (DNA:RNA)
RNA: B7 RNA with U26G, G29U, C31G
DNA 1: CAATCTGAATTCCGGTCTCCC
DNA 2: TGGTGGCTACGACGGGATT
B10: CCCUGUC (DNA:RNA)
RNA: B1 RNA with G25C, A26C, U29G, G30U, G31C
DNA 1: CAATCTGAATTCCGGTCTCCC
DNA 2: TGGTGGCTACGACGGGATT
B11: UGUGUUG (DNA:RNA)
RNA: B7 RNA with U26G, G29U, C30U, C31G
DNA 1: CAATCTGAATTCCGGTCTCCC
DNA 2: TGGTGGCTACGACGGGATT
B12: UGUCGUG (DNA:RNA)
RNA: B7 RNA with U26G, G28C, C30U, C31G
DNA 1: CAATCTGAATTCCGGTCTCCC
DNA 2: TGGTGGCTACGACGGGATT
B13: UGUAGUG (DNA:RNA)
RNA: B7 RNA with U26G, G28A, C30U, C31G
DNA 1: CAATCTGAATTCCGGTCTCCC
DNA 2: TGGTGGCTACGACGGGATT
B14: UGUGUAG (DNA:RNA)
RNA: B7 RNA with U26G, G29U, C30A, C31G
DNA 1: CAATCTGAATTCCGGTCTCCC
DNA 2: TGGTGGCTACGACGGGATT
B15: UGUUGUG (DNA:RNA)
RNA: B7 RNA with U26G, G28U, C30U, C31G
DNA 1: CAATCTGAATTCCGGTCTCCC
DNA 2: TGGTGGCTACGACGGGATT
B16: CUGUGUC (DNA:RNA)
RNA: B7 RNA with U25C, U27G, G28U, C30U
DNA 1: CAATCTGAATTCCGGTCTCCC
DNA 2: TGGTGGCTACGACGGGATT
B17: UGUGUCU (DNA:RNA)
RNA: B7 RNA with U26G, G29U, C31U
DNA 1: CAATCTGAATTCCGGTCTCCC
DNA 2: TGGTGGCTACGACGGGATT
B18: GCACGUU (DNA:RNA)
RNA: B1 RNA with A26C, C27A, U28C, U29G, G30U, G31U
DNA 1: CAATCTGAATTCCGGTCTCCC
DNA 2: TGGTGGCTACGACGGGATT
B19: GUUAAGG (DNA:RNA)
RNA: B1 RNA with A26U, C27U, U28A, U29A
DNA 1: CAATCTGAATTCCGGTCTCCC
DNA 2: TGGTGGCTACGACGGGATT
B20: UGUACAC (DNA:RNA)
RNA: B7 RNA with U26G, G28A, G29C, C30A
DNA 1: CAATCTGAATTCCGGTCTCCC
DNA 2: TGGTGGCTACGACGGGATT
B21: GUCUCAC (DNA:RNA)
RNA: B1 RNA with A26U, U29C, G30A, G31C
DNA 1: CAATCTGAATTCCGGTCTCCC
DNA 2: TGGTGGCTACGACGGGATT
B22: GGGUCUA (DNA:RNA)
RNA: B1 RNA with A26G, C27G, U29C, G30U, G31A
DNA 1: CAATCTGAATTCCGGTCTCCC
DNA 2: TGGTGGCTACGACGGGATT
B23: UAACUCU (DNA:RNA)
RNA: B1 RNA with G25U, C27A, U28C, G30C, G31U
DNA 1: CAATCTGAATTCCGGTCTCCC
DNA 2: TGGTGGCTACGACGGGATT
B24: UCUGACU (DNA:RNA)
RNA: B7 RNA with U26C, G29A, C31U
DNA 1: CAATCTGAATTCCGGTCTCCC
DNA 2: TGGTGGCTACGACGGGATT
B25: AACCUGA (DNA:RNA)
RNA: B1 RNA with G25A, U28C, G31A
DNA 1: CAATCTGAATTCCGGTCTCCC
DNA 2: TGGTGGCTACGACGGGATT
B26: CAACUCG (DNA:RNA)
RNA: B1 RNA with G25C, C27A, U28C, G30C
DNA 1: CAATCTGAATTCCGGTCTCCC
DNA 2: TGGTGGCTACGACGGGATT
B27: UGUGUUC (DNA:RNA)
RNA: B7 RNA with U26G, G29U, C30U
DNA 1: CAATCTGAATTCCGGTCTCCC
DNA 2: TGGTGGCTACGACGGGATT
B28: CACUGAA (DNA:RNA)
RNA: B1 RNA with G25C, U29G, G30A, G31A
DNA 1: CAATCTGAATTCCGGTCTCCC
DNA 2: TGGTGGCTACGACGGGATT
B29: UUCCUUC (DNA:RNA)
RNA: B7 RNA with U27C, G28C, G29U, C30U
DNA 1: CAATCTGAATTCCGGTCTCCC
DNA 2: TGGTGGCTACGACGGGATT
B30: GUUAUGC (DNA:RNA)
RNA: B1 RNA with A26U, C27U, U28A, G31C
DNA 1: CAATCTGAATTCCGGTCTCCC
DNA 2: TGGTGGCTACGACGGGATT
B31: CGUAUGC (DNA:RNA)
RNA: B1 RNA with G25C, A26G, C27U, U28A, G31C
DNA 1: CAATCTGAATTCCGGTCTCCC
DNA 2: TGGTGGCTACGACGGGATT
B32: GGUAUGC (DNA:RNA)
RNA: B1 RNA with A26G, C27U, U28A, G31C
DNA 1: CAATCTGAATTCCGGTCTCCC
DNA 2: TGGTGGCTACGACGGGATT
B33: UUAUGCU (DNA:RNA)
RNA: B7 RNA with U27A, G28U, C31U
DNA 1: CAATCTGAATTCCGGTCTCCC
DNA 2: TGGTGGCTACGACGGGATT
B34: GGAUGCU (DNA:RNA)
RNA: B1 RNA with A26G, C27A, U29G, G30C, G31U
DNA 1: CAATCTGAATTCCGGTCTCCC
DNA 2: TGGTGGCTACGACGGGATT
B35: GUAUGCU (DNA:RNA)
RNA: B7 RNA with U25G, U27A, G28U, C31U
DNA 1: CAATCTGAATTCCGGTCTCCC
DNA 2: TGGTGGCTACGACGGGATT

Positions count from the first letter of the chain named. Over roughly 16,000 sequences, “ka relative to ugcaugu” has its median near 0.096; the highest 2% begin near 0.35. The full list was thinned out, with the highest values kept by preference.

This experiment deals with T1, RBFOX1 RRM RbFoxmut (Fox-RRM*). Description: EMSA; HiTS-Eq, 1 nM pool, 10 min; buffer printed only for the single-RNA assays: 10 mM Tris pH 7.5, 150 mM NaCl, 3.4 mM EDTA, 0.001% NP-40, 30 C. The note with it: tags: His6 N-terminal (pET28a); label: 5' 32P. Put shortly: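 Purified RbFox RRM (wild type or mutant) was equilibrated for 10 min in 50 µL with 1 nM of a 5′-radiolabelled pool of RNA with 7 randomized nucleotides, its flanks annealed to DNA oligonucleotides, across increasing protein concentrations. Free RNA was separated by 8% native PAGE, excised, reverse-transcribed, PCR-barcoded and sequenced on an Illumina HiSeq 2500. Relative association constants came from read-count changes of each variant against the control reaction, normalised to the cognate motif.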
B1: the binding signal is 0.129 KA relative to UGCAUGU.

As for B2, the binding signal is 0.0892 KA relative to UGCAUGU.

As to B3, the binding signal was 0.116 KA relative to UGCAUGU.

With B4, the binding signal was 0.0506 KA relative to UGCAUGU.

On to B5, for which the binding signal is 0.0669 KA relative to UGCAUGU.

Take B6: the binding signal was 0.107 KA relative to UGCAUGU.

For B7, the binding signal was 0.282 KA relative to UGCAUGU.

Consider B8, for which the binding signal was 0.0967 KA relative to UGCAUGU.

As for B9, the binding signal is 0.253 KA relative to UGCAUGU.

Regarding B10, the binding signal is 0.194 KA relative to UGCAUGU.

Regarding B11, the binding signal was 0.383 KA relative to UGCAUGU.

On to B12, for which the binding signal was 0.193 KA relative to UGCAUGU.

Take B13: the binding signal is 0.682 KA relative to UGCAUGU.

Turning to B14, the binding signal was 0.196 KA relative to UGCAUGU.

Regarding B15, the binding signal was 0.29 KA relative to UGCAUGU.

Take B16: the binding signal is 0.436 KA relative to UGCAUGU.

In the case of B17, the binding signal is 0.131 KA relative to UGCAUGU.

For the molecule B18, the binding signal is 0.318 KA relative to UGCAUGU.

Regarding B19, the binding signal was 0.0786 KA relative to UGCAUGU.

Regarding B20, the binding signal is 0.0562 KA relative to UGCAUGU.

Take B21: the binding signal was 0.0695 KA relative to UGCAUGU.

For the molecule B22, the binding signal was 0.1 KA relative to UGCAUGU.

As to B23, the binding signal was 0.0488 KA relative to UGCAUGU.

For the molecule B24, the binding signal was 0.0694 KA relative to UGCAUGU.

Turning to B25, the binding signal is 0.0413 KA relative to UGCAUGU.

Turning to B26, the binding signal was 0.142 KA relative to UGCAUGU.

On to B27, for which the binding signal is 0.108 KA relative to UGCAUGU.

In the case of B28, the binding signal is 0.0869 KA relative to UGCAUGU.

Turning to B29, the binding signal is 0.0735 KA relative to UGCAUGU.

On to B30, for which the binding signal was 0.21 KA relative to UGCAUGU.

For B31, the binding signal was 0.325 KA relative to UGCAUGU.

On to B32, for which the binding signal is 0.398 KA relative to UGCAUGU.

For the molecule B33, the binding signal is 0.13 KA relative to UGCAUGU.

Consider B34, for which the binding signal was 0.142 KA relative to UGCAUGU.

As to B35, the binding signal is 0.402 KA relative to UGCAUGU.
